Pf growth 96h: inhibits malaria parasite growth, 96 h | Potency, µM (top dose mostly 28.7 µM), for the others: at the highest dose activity change, negative = inhibition, actives largely listed as inhibitors | P. falciparum luciferase reporter growth, 96 h | 320,000 compounds, 6.9% hits | AID 504834; also: potency is read from the fitted curve at half-maximal effect; % is scaled to controls: 0 for no effect and ±100 for the full control effect
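Two parasite generations (96 h, 37 C, 5% CO2) of compound exposure in infected erythrocytes (0.05% parasitemia, 2% hematocrit). Luciferase-reporter P. falciparum; decreased luminescence indicates inhibited growth, aimed at apicoplast-acting delayed death.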
Shiga toxin inh: Shiga toxin inhibition | Vero cells, Shiga toxin protein synthesis inhibition reporter | inhibition, % at 38.7 µM | 290,000 compounds, 9.2% hits; in the data active = inhibition mostly above about 28%, no sharp cut-off; inactive = mostly below about 43%; also: 0% is about no effect
CHX counter: counter-screen for Shiga toxin inhibitors: cycloheximide protein synthesis inhibition. cell reporter, cycloheximide protein synthesis inhibition counterscreen. max response, %. 300,000 compounds, 12% hits. AID 2314; in the data active = max response mostly above about 13%, no sharp cut-off; inactive = mostly below about 14%; also: read at 38.3 µM for the half of the compounds with a filed dose; 0% is about no effect
Pf growth 48h: P. falciparum growth inhibition at 48 hours (one generation) | P. falciparum luciferase growth in erythrocytes, 48 h | Potency, µM (series often up to 28.7 µM), for the others: at the highest dose activity change, negative = inhibition, most hits filed as inhibitors | 310,000 compounds, 5.9% hits | AID 504832; also: potency is read from the fitted curve at half-maximal effect; % is scaled to controls: 0 for no effect and ±100 for the full control effect
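A one-generation exposure of luciferase-tagged malaria parasites in RPMI 1640/Albumax erythrocyte culture, 37 C and 5% CO2. Inhibition is inferred from decreased luminescence after adding detection reagent.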
NS1 inh: inhibitors of influenza NS1 protein function. 270,000 compounds, 0.4% hits. AID 2326. Potency, µM (titrated, usually from 46.1 µM), for inactives: at the top dose activity, positive = more growth; calls by dose curve; also: potency is read from the fitted curve at half-maximal effect; actives are rising curves; nearly all actives have a fitted effect of over 50% in size
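A cell-based growth assay was used: compounds that relieve NS1-induced slow growth of budding yeast raise OD600. Assay medium was yeast nitrogen base with ammonium sulphate and -URA supplement, pH 6.0, with 2% galactose.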
The depositor's hits bear a star. In the library only some 21% were active in any assay of this set; here they are far more common. Unless noted, calls follow the shape of the dose curve; as a rule, active = well fitted inhibition curve with a large enough effect; inconclusive = small, poorly fitted or top-dose-only effect, or another doubt; inactive = no such curve, though single readings can be large or run the other way.

For Cn1c(CN2CCOCC2)nc2cc(NC(=O)c3ccc(F)cc3)ccc21 the results were Pf growth 96h 112.3%, Shiga toxin inh 53.8*, CHX counter 17.2*, Pf growth 48h 7.4% and NS1 inh -10.0%.
Screening O=C(Nc1cccnc1)c1c(F)cccc1F returned Shiga toxin inh 1.4, CHX counter 6.8, Pf growth 48h 19.9% and NS1 inh 4.4%.
COC(CN(C)C(=O)c1ccc2c(c1)NC(=O)c1ccccc1S2)OC was read as Pf growth 96h 10.1%, Shiga toxin inh -4.4, CHX counter -2.7, Pf growth 48h 1.47µM* and NS1 inh 2.9%.
For Cc1ccc(C(=O)NC2CCc3ccccc3C2=O)cc1 (stereo not given) the results were Pf growth 96h 461.8%, Shiga toxin inh 64.8*, CHX counter 30.3* and Pf growth 48h inactive.
For COC(=O)c1ccccc1S(=O)(=O)N1CCC(C(=O)NCCC2=CCCCC2)CC1 the results were Pf growth 96h -19.8% and Pf growth 48h inconclusive.
`Cc1ccccc1NC(=O)c1snc2c(=O)[nH]cnc12` gave Pf growth 96h 4.1%, Shiga toxin inh 3.3, CHX counter -1.0 and Pf growth 48h 14.1%.
`COc1ccccc1-c1cc(C(=O)NCc2ccco2)no1` gave Shiga toxin inh 30.3, CHX counter 37.1*, Pf growth 48h 30.6% and NS1 inh -18.1%.
For COC(=O)c1ccc(NC(=O)c2cccc(C)c2[N+](=O)[O-])cc1 the results were Pf growth 96h -9.8%, Shiga toxin inh 49.1, CHX counter 21.6*, Pf growth 48h 56.6% and NS1 inh -3.5%.
`COc1ccc(C(C)(C)C)cc1NC(=O)COC(=O)C(C)C` gave Pf growth 96h 31.5%, Shiga toxin inh 14.5, CHX counter -0.6, Pf growth 48h -0.4% and NS1 inh 0.2%.
`CCN(CC)S(=O)(=O)c1ccc2c(c1)c(=O)c(C(=O)N1CCN(c3ccccn3)CC1)cn2C` gave Pf growth 96h 0.522µM*, Shiga toxin inh -6.9, CHX counter 0.3, Pf growth 48h -7.4% and NS1 inh -5.7%.
Screening O=C(CSc1nnnn1-c1ccc(F)cc1)NC1CCCCC1 returned Shiga toxin inh -2.0, CHX counter -2.2, Pf growth 48h 7.1% and NS1 inh 3.9%.
`COC(=O)c1ccc(Oc2ccc(C(F)(F)F)cn2)cc1` gave Pf growth 96h 4.6%, Shiga toxin inh 45.2*, CHX counter 27.7* and Pf growth 48h 36.0%.
`COc1ccc(CN2CCOCCOCCOCCOCC2)cc1` gave Pf growth 96h 22.1%, Shiga toxin inh 3.5, CHX counter 1.5, Pf growth 48h 30.7% and NS1 inh 8.1%.
For CCc1[nH]nc(C(=O)N2CCCC(C(=O)c3cccc(OC(C)C)c3)C2)c1C (stereo not given) the results were Pf growth 96h inconclusive, Shiga toxin inh 50.7*, CHX counter 24.1*, Pf growth 48h inconclusive and NS1 inh -16.0%.
CCCn1cc(SCC(=O)Nc2nnc(C)s2)c2ccccc21 was read as Pf growth 96h -7.7%, Shiga toxin inh -8.2, CHX counter 0.7, Pf growth 48h -14.8% and NS1 inh -10.0%.
Screening Cc1ccc(S(=O)(=O)N2CCN(C(=S)NCc3ccc4c(c3)OCO4)CC2)cc1 returned Pf growth 96h inconclusive, Shiga toxin inh -16.7, CHX counter 9.9 and Pf growth 48h 1.85µM*.
`COc1cccc(-c2csc(N3CCN(C(=O)Nc4ccccc4OC)CC3)n2)c1` gave Shiga toxin inh 3.4, CHX counter 1.7, Pf growth 48h inconclusive and NS1 inh inconclusive.
Screening COc1ccc(OCC(=O)Nc2ccc3c(c2)C(=O)NC3=O)cc1 returned Pf growth 96h 11.7µM*, Shiga toxin inh -20.6, CHX counter -2.9, Pf growth 48h 20.8% and NS1 inh 15.7%.
`CC(=O)c1ccc(OCC(=O)N(C)CC(=O)Nc2ccc(N3CCOCC3)cc2)cc1` gave Pf growth 96h 6.5% and Pf growth 48h 18.3%.
For CC1CC(C)C[N+](=C2C=C(N3CCCC3)CC(C)(C)C2)C1 (stereo not given) the results were Pf growth 96h inconclusive, Shiga toxin inh -6.8, CHX counter -1.4 and Pf growth 48h 0.37µM*.
Screening Cc1cc(NC(=O)c2ccc3c(c2)OCO3)no1 returned Pf growth 96h 16.5%, Shiga toxin inh 106.1*, CHX counter 28.8*, Pf growth 48h 220.7% and NS1 inh 2.6%.
COCCn1c(SCC(=O)Nc2cccc(C(=O)OC)c2)nc2ccccc2c1=O was read as Pf growth 96h 49.4%, Shiga toxin inh 7.8, CHX counter -1.3, Pf growth 48h 13.1µM* and NS1 inh -21.8%.
Screening Cc1cc(=O)nc2c3ccccc3n(CC(=O)NCCC3=CCCCC3)n12 returned Pf growth 96h -26.2%, Shiga toxin inh 115.3, CHX counter 40.1*, Pf growth 48h -17.7% and NS1 inh -26.6%.
`N#CCN1CCN(CCC(=O)Nc2ccc(OCc3ccccc3)cc2)CC1` gave Pf growth 96h 104.7%, Shiga toxin inh 3.4, CHX counter 3.0, Pf growth 48h -15.6% and NS1 inh -0.8%.
`N#CC1=C2N=C(N)c3ccccc3N2C2=C(C(=O)CCC2)C1c1ccc(F)cc1` (stereo not given) gave Pf growth 96h inconclusive, Shiga toxin inh 9.9, CHX counter 10.7, Pf growth 48h inconclusive and NS1 inh 2.0%.
Screening CCOc1ccc(/C=N/NC(=O)c2ccc(Cn3cc([N+](=O)[O-])cn3)o2)cc1 returned Pf growth 96h inconclusive, Shiga toxin inh 51.2*, CHX counter 22.7*, Pf growth 48h 0.6% and NS1 inh 5.1%.
`CC(=O)c1ccc(NCCC(=O)c2ccccc2)cc1` gave Pf growth 96h -4.6%, Shiga toxin inh 23.2, CHX counter 10.8, Pf growth 48h 48.2% and NS1 inh 2.4%.
For Cc1nn(-c2ccccc2)c(C)c1/C=N/NC(=O)c1cc(-c2cccs2)[nH]n1 the results were Pf growth 96h -72.7%, Shiga toxin inh -8.8, CHX counter 5.4, Pf growth 48h inconclusive and NS1 inh -42.8%.
Screening COc1ccc(CN2C(=O)C(C)N(C(=O)c3c(F)cccc3F)c3ccccc32)cc1 (stereo not given) returned Pf growth 96h 2.08µM*, Shiga toxin inh 14.8, CHX counter 4.0, Pf growth 48h 1.85µM* and NS1 inh -15.5%.
Screening O=C1C(=O)c2ncccc2-c2cccnc21 returned Pf growth 96h -23.4% and Pf growth 48h 0.675µM*.
For CCn1c(SCC(=O)NC2(C#N)CCCCC2)nc2ccccc2c1=O the results were Pf growth 96h 4.2% and Pf growth 48h 13.9%.
`CCOc1ccc(Nc2nc(NCC3CCCO3)c3ccccc3n2)cc1` (stereo not given) gave Pf growth 96h -18.5%, Shiga toxin inh 17.0, CHX counter 14.1 and Pf growth 48h 1.17µM*.
For Cc1ccccc1C(=O)N/N=C/c1ccc(OCC(=O)N2CCCCC2)cc1 the results were Pf growth 96h 0.0%, Shiga toxin inh 14.8, CHX counter 8.0, Pf growth 48h -14.7% and NS1 inh 2.5%.
